# According to the supplement of paper PMC8253809:
# Several values for one entry are separate records, joined by “and”; a condition that tells them apart may be missing. Equal values may be shown once.
# What was measured:
# Test in all cases: growth inhibition (% activity, log2 RLU normalised to DMSO / staurosporine); higher = more growth inhibition
# Details in all cases: 33 µM
# DIPGX29 = system: DIPGX29 (H3.3 K27M diffuse intrinsic pontine glioma line)
# Summary of the method: (§1)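 For each approved drug, the growth-inhibition value is the replicate median of per-plate normalised CellTiter-Glo data. Luminescence was log2-transformed and expressed as % activity between solvent and positive control wells. Drugs were applied in triplicate at a single final concentration of about 33 μM for 7 days at 37 °C, 5% CO2 to pHGG cell lines and H9-derived neural stem cells.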
# DIPGX37 = system: DIPGX37 (H3.3 K27M diffuse intrinsic pontine glioma line)
# Summary of the method: as §1
# DIPGX7 = system: DIPGX7 (H3.3 K27M diffuse intrinsic pontine glioma line)
# Summary of the method: as §1
# DIPGX9 = system: DIPGX9 (diffuse intrinsic pontine glioma line)
# Summary of the method: as §1
# HGGX39 = system: HGGX39 (paediatric high-grade glioma line)
# Summary of the method: as §1
# HGGX6 = system: HGGX6 (H3.3 G34R paediatric high-grade glioma line)
# Summary of the method: as §1
# HNSC = system: HNSC
# Summary of the method: as §1
# SUDIPGIV = system: SUDIPGIV (diffuse intrinsic pontine glioma line)
# Summary of the method: as §1
# SUDIPGVI = system: SUDIPGVI (diffuse intrinsic pontine glioma line)
# Summary of the method: as §1
# SUDIPGXIII = system: SUDIPGXIII (diffuse intrinsic pontine glioma line)
# Summary of the method: as §1
SMILES,growth inhibition (DIPGX29),growth inhibition (DIPGX37),growth inhibition (DIPGX7),growth inhibition (DIPGX9),growth inhibition (HGGX39),growth inhibition (HGGX6),growth inhibition (HNSC),growth inhibition (SUDIPGIV),growth inhibition (SUDIPGVI),growth inhibition (SUDIPGXIII)
CN(C)c1ccc(C(=C2C=CC(=[N+](C)C)C=C2)c2ccc(N(C)C)cc2)cc1,39.6%,42.1%,42.3%,41.4%,51.4%,48.2%,72.2%,43.1%,50%,74.4%
Cn1c(=O)c2c(ncn2CC(O)CO)n(C)c1=O (stereo not given),1.16%,3.99%,1.95%,1.42%,2.44%,-0.962%,2.09%,1.65%,3.1%,-0.692%
CO[C@H]1C[C@@H]2CC[C@@H](C)[C@@](O)(O2)C(=O)C(=O)N2CCCC[C@H]2C(=O)O[C@H]([C@H](C)C[C@@H]2CC[C@@H](OC(=O)C(C)(CO)CO)[C@H](OC)C2)CC(=O)[C@H](C)/C=C(\C)[C@@H](O)[C@@H](OC)C(=O)[C@H](C)C[C@H](C)/C=C/C=C/C=C/1C,1.36%,0.103%,4.97%,14%,6.98%,5.24%,3.52%,1.47%,3.49%,-0.989%
NC(Cc1cc(I)c(Oc2cc(I)c(O)c(I)c2)c(I)c1)C(=O)O (stereo not given),0.479%,2.96%,-0.171%,1.28%,2.01%,-2.56%,27.8%,10.6%,7.79%,4.24%
CCC[C@@H]1C[C@@H](C(=O)N[C@@H]([C@H]2O[C@H](SC)[C@H](O)[C@@H](O)[C@H]2O)[C@H](C)Cl)N(C)C1,1.54% and 0.31%,0.378% and 0.388%,2.54% and -0.297%,-0.222% and -0.00863%,1.92% and 0.31%,0.389% and -3.2%,3.24% and 18.2%,2.02% and 2.11%,2.1% and -0.349%,-1.04% and -3.03%
CC1CCc2c(N3CCC(O)CC3)c(F)cc3c(=O)c(C(=O)O)cn1c23 (stereo not given),1.83%,2.99%,1.32%,2.53%,3.35%,2.89%,4.09%,0.692%,3.03%,-1.17%
O=C1Cc2cc(CCN3CCN(c4nsc5ccccc45)CC3)c(Cl)cc2N1,1.66%,1.3%,10.1%,1.16%,3.71%,2.44%,1.23%,2.05%,-3.95%,3.01%
COC(=O)[C@H](Cc1ccccc1)NC(=O)[C@@H](N)CC(=O)O,-2.32%,-1.81%,-2.17%,-2.28%,-1.24%,0.801%,-5.7%,-2.58%,-1.43%,-6.7%
C[C@@]12C[C@@]3(O)O[C@@H](O1)[C@]1(COC(=O)c4ccccc4)[C@H]3C[C@@]12O[C@@H]1O[C@H](CO)[C@@H](O)[C@H](O)[C@H]1O,-0.664%,0.987%,-0.876%,1.21%,-0.682%,1.84%,-1.36%,-1.25%,0.677%,-13.1%
CC(C)NCC(O)c1ccc(O)c(O)c1 (stereo not given),-3.68%,-0.899%,-1.64%,-0.316%,-1.58%,0.187%,-3.47%,-0.959%,-4.2%,-0.909%
C[C@@H](CN1CC(=O)NC(=O)C1)N1CC(=O)NC(=O)C1,-0.213%,0.752%,1.24%,0.711%,0.0185%,-0.816%,2.52%,-0.536%,-1.35%,-1.67%
CN(C)CC/C=C1/c2ccccc2Sc2ccc(Cl)cc21,-0.186%,0.387%,0.793%,0.131%,0.989%,2.17%,-1.13%,-1.17%,-0.358%,-1.03%
COc1ccc2cc1Oc1ccc(cc1)C[C@H]1c3c(cc4c(c3Oc3cc5c(cc3OC)CCN(C)[C@@H]5C2)OCO4)CCN1C,1.78%,2.93%,1.55%,1.36%,3.95%,0.797%,3.27%,-0.21%,3.68%,1.63%
CC1=C(C(=O)O)N2C(=O)[C@@H](NC(=O)[C@H](N)c3ccccc3)[C@H]2SC1,-0.253%,0.936%,6.97%,-1.35%,3.87%,0.198%,-2.54%,-1.66%,-13.3%,2.38%
COC(=O)C1=C(C)NC(C)=C(C(=O)OC)C1c1ccccc1[N+](=O)[O-],-2.53%,-2.53%,0.0754%,3.5%,-0.258%,-0.288%,8.49%,-2.66%,-7.47%,-0.486%
CC[C@H](C)C[C@H](C)CCCCCCCCC(=O)N[C@H]1C[C@@H](O)[C@@H](NCCN)NC(=O)[C@@H]2[C@@H](O)CCN2C(=O)[C@H]([C@H](O)CCN)NC(=O)[C@H]([C@H](O)[C@@H](O)c2ccc(O)cc2)NC(=O)[C@@H]2C[C@@H](O)CN2C(=O)[C@H]([C@@H](C)O)NC1=O,-0.204%,-0.0661%,3.78%,1.06%,2.93%,-1.44%,7.21%,-1.11%,-4.4%,0.336%
COc1ccc2cc([C@H](C)C(=O)O)ccc2c1,-0.22%,-1.1%,-0.43%,0.193%,-0.312%,0.298%,0.9%,-2.72%,0.358%,0.579%
COc1nc(C)nc(Cl)c1NC1=NCCN1,-1.42%,-1.39%,-1.95%,-1.31%,0.125%,-1.01%,-1.76%,-1.72%,-2.98%,-0.769%
Cn1ccnc1S,-2.03%,-0.808%,-1.31%,-0.195%,-0.799%,-0.968%,-4.2%,-2.69%,-1.6%,-8.17%
Cc1ccccc1C(=O)Nc1ccc(C(=O)N2CCCC(O)c3cc(Cl)ccc32)c(C)c1 (stereo not given),1.7%,2.36%,1.66%,1.96%,5.63%,2.91%,3.21%,2.35%,3.58%,0.514%
c1cc(CN2CCCNCCNCCCNCC2)ccc1CN1CCCNCCNCCCNCC1,1.86%,3.43%,1.65%,2.55%,4.18%,5.37%,11.8%,12.5%,5.04%,3.18%
